Laboratory results taken from the supplement of paper PMC11732987, “Enantioselective OTUD7B fragment discovery through chemoproteomics screening and high-throughput optimisation” (Communications Chemistry, 2025).

Experiments:
Test in all cases: log2 ratio of Biotin-Ahx-Ub-VS probe labelling (fragment/DMSO); higher = less target engagement (more negative = stronger competition), active = hit call of the paper (q ≤ 0.05, log2 ratio ≤ -1)
Details in all cases: compound concentration: 200 uM; treatment time: 3 h
[1] = target: T1, USP19 (UniProt O94966)
T1 sequence (whole entry): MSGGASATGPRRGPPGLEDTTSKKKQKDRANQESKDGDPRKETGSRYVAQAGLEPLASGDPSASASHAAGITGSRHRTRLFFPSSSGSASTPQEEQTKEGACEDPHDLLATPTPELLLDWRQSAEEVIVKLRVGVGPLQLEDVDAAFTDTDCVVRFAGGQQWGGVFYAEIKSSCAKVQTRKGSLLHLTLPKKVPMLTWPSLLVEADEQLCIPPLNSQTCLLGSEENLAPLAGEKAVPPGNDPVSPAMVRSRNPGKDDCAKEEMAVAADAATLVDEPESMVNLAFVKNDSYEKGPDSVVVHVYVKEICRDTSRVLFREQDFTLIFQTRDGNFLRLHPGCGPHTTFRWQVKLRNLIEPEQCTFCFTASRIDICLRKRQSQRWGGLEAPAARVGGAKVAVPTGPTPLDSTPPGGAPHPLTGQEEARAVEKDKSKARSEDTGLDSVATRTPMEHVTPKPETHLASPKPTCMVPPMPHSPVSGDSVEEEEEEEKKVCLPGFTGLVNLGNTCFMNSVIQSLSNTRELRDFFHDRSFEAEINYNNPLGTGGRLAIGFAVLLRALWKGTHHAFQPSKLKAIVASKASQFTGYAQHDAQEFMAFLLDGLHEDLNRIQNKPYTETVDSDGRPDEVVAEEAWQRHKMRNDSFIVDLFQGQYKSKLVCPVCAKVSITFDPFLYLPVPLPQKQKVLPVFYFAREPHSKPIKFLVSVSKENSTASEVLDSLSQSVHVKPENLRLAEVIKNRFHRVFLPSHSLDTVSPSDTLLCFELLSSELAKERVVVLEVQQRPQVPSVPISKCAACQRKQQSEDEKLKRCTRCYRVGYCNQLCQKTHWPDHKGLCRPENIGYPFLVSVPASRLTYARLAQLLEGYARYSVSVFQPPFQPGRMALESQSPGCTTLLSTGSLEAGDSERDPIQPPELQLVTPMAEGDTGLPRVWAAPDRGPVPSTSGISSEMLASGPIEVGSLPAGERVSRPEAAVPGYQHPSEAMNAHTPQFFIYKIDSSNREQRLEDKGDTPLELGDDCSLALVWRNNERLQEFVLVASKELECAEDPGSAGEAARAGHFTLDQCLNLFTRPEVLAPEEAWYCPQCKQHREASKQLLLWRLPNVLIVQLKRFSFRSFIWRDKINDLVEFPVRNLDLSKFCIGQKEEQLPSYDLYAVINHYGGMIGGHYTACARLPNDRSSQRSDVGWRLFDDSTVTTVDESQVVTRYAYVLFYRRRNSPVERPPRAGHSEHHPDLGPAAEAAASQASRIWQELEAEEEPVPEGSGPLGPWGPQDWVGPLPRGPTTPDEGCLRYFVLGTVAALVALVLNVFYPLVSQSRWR
Method in brief: (§1)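 Labelled DUBs from HEK293T lysate were NeutrAvidin-enriched, digested with LysC and trypsin, and run by diaPASEF LC-MS/MS. Before that, each 495 µg sample in Tris/CHAPS/IGEPAL buffer with protease inhibitors was treated in triplicate with fragment at 200 µM or vehicle for 3 h, then with Biotin-Ahx-Ub-VS at 0.5 µM final for 1 h. Values are average log2 ratios of fragment over vehicle by unpaired t-test, based on global-median-normalised Spectronaut label-free quantities from proteins with ≥2 unique peptides.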

[2] = target: T2, USP22 (UniProt Q9UPT9)
T2 sequence (whole entry): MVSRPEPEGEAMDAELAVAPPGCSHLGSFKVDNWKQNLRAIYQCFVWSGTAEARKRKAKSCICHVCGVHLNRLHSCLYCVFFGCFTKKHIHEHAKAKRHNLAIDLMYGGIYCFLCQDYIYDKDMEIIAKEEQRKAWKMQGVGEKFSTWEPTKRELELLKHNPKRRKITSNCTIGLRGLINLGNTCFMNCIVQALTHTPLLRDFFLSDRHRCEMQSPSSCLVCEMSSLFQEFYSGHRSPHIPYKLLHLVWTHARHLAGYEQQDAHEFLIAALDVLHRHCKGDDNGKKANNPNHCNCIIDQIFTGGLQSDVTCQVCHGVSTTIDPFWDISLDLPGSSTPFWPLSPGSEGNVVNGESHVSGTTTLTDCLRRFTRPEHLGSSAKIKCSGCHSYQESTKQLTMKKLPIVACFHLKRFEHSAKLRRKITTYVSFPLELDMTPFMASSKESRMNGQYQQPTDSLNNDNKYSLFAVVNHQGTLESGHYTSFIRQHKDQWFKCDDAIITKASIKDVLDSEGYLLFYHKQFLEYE
Method in brief: as §1

[3] = target: USP24 (UniProt Q9UPU5)
Method in brief: as §1

[4] = target: T3, USP25 (UniProt Q9UHP3)
T3 sequence (whole entry): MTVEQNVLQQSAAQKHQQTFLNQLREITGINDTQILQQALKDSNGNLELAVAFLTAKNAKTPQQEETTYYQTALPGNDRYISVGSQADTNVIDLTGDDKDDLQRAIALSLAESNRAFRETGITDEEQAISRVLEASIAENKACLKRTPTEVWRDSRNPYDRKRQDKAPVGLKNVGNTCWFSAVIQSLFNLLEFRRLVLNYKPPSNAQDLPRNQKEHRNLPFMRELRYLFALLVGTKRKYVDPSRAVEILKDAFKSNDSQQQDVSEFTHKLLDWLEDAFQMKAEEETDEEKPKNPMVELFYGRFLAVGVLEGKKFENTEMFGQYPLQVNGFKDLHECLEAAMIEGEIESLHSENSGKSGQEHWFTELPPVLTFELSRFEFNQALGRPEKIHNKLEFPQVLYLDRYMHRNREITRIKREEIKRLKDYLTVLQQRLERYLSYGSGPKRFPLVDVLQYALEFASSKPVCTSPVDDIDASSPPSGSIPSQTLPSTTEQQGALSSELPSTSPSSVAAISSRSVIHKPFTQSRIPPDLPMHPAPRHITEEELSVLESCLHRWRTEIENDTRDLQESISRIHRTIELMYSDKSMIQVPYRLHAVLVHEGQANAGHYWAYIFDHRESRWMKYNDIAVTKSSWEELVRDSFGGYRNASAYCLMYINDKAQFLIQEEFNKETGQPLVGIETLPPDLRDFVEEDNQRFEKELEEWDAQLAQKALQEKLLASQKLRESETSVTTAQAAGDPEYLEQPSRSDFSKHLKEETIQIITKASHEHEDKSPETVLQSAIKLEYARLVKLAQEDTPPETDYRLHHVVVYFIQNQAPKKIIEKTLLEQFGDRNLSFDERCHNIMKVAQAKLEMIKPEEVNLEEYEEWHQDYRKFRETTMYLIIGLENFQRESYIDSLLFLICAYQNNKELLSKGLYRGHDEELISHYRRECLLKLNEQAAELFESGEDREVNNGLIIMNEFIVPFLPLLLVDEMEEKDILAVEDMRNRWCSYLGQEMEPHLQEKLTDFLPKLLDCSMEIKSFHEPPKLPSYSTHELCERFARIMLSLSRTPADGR
Method in brief: as §1

[5] = target: T4, USP28 (UniProt Q96RU2)
T4 sequence (whole entry): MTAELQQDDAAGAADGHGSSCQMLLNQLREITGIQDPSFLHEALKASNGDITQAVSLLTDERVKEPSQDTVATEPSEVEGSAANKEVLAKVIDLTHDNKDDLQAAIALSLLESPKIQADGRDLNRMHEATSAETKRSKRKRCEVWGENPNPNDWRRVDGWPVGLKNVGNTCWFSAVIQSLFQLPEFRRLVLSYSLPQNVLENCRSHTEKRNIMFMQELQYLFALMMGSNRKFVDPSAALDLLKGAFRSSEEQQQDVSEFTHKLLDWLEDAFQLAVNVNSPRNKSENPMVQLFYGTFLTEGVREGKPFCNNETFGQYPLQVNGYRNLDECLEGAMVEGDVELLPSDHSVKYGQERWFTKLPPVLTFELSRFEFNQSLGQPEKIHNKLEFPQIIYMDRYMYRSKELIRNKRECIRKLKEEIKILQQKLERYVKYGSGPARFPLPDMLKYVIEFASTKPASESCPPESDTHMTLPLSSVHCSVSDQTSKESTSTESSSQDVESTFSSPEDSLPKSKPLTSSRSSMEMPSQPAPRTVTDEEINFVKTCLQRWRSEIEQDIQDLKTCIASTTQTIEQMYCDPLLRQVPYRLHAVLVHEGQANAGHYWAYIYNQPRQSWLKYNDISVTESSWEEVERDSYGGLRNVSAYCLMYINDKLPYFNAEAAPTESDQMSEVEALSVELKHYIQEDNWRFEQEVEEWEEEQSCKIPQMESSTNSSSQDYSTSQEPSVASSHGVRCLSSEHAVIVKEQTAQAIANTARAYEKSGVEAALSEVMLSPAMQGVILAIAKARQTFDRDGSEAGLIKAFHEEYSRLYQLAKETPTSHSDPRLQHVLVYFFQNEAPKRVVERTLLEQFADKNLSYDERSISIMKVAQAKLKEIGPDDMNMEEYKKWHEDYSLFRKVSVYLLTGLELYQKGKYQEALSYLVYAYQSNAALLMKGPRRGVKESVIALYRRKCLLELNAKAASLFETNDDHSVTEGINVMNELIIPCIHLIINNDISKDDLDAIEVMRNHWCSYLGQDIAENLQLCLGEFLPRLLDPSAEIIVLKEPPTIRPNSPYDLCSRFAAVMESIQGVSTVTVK
Method in brief: as §1

Measured: log2 ratio of Biotin-Ahx-Ub-VS probe labelling

USP24, sequence (Q9UPU5 whole entry): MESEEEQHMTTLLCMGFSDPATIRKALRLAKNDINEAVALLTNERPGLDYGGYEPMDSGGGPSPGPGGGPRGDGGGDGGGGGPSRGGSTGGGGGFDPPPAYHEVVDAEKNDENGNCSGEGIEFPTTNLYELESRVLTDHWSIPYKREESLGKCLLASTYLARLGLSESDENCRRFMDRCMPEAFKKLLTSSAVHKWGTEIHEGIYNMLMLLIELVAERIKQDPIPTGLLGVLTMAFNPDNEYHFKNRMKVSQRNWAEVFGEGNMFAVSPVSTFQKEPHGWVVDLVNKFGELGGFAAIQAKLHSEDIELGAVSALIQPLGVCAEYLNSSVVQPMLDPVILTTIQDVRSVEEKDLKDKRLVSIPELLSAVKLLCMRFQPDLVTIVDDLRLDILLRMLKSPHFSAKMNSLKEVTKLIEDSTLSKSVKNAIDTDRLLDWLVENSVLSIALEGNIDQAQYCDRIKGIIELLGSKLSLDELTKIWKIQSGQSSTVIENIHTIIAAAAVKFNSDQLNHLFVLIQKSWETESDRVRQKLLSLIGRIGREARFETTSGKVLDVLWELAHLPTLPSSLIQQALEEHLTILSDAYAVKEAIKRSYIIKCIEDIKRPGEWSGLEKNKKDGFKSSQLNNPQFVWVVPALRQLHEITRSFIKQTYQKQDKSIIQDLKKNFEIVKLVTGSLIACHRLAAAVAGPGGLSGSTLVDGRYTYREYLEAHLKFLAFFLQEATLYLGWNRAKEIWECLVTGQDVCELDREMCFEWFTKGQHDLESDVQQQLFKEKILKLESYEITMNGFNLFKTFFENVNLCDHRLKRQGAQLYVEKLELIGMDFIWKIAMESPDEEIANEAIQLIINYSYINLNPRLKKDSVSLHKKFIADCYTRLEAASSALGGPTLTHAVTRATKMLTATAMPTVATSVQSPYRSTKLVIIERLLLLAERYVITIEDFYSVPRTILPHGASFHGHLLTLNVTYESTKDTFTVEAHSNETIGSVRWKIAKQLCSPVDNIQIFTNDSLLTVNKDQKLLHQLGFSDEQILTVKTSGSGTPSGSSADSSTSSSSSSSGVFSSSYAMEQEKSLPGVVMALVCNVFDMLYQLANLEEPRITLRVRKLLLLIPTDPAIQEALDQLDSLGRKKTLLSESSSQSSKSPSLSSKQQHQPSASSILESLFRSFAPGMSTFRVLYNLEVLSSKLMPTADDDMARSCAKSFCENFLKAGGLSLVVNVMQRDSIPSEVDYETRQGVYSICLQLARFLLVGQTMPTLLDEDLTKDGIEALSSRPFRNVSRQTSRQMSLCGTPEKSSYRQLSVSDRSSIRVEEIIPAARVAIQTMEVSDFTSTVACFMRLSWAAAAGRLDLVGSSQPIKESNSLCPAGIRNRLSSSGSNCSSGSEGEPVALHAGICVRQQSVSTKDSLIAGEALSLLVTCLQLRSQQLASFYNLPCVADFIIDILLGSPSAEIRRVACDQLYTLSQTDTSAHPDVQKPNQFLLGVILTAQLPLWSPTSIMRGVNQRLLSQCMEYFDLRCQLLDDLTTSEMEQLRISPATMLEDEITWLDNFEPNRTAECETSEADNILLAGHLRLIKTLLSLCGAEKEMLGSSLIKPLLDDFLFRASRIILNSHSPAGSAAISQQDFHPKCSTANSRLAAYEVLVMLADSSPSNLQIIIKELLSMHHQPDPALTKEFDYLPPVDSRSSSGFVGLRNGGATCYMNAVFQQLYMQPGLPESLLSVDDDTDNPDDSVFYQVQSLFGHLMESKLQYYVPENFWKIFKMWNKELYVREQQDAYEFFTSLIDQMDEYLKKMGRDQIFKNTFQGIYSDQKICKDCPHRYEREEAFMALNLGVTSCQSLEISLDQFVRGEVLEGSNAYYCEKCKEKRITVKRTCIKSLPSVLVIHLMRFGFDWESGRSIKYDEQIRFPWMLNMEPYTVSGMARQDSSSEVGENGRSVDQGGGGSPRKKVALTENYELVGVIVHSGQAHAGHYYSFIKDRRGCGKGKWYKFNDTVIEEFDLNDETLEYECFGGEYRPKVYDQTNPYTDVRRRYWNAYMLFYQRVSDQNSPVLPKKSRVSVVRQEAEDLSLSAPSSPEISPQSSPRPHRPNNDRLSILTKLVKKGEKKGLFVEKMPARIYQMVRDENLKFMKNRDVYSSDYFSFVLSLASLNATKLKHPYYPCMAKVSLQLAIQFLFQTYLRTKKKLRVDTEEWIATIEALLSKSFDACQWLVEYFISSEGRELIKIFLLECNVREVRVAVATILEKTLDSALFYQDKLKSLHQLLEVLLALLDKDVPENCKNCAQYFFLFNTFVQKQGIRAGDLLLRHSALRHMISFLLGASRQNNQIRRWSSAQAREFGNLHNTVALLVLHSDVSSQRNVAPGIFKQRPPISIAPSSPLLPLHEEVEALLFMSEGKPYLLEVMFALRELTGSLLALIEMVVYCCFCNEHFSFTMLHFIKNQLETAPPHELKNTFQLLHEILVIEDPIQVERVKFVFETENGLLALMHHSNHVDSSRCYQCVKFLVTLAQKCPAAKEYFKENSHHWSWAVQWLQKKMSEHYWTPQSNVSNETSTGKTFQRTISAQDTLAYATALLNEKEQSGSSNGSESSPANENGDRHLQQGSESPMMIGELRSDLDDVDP

O=C(CCl)NCCC1COCCO1 (stereo not given)
inactive: [1] -0.207 | [2] 0.193 | [3] -0.21 | [4] -0.158 | [5] -0.225
